DAX1 inh-1 = DAX1 (NR0B1) inhibition, primary screen; HEK293T StAR-luciferase reporter, SF-1/DAX-1 repression relief; inhibition, % at 6.8 µM; 370,000 compounds, 1.1% hits; AID 652010;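 active = inhibition above the mean over all tested compounds plus 3 SD, cut at about 3.6% in these data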;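 note: 0% = DAX-1 cells with DMSO and 100% = cells lacking DAX-1 with DMSO; higher inhibition means more luminescence from relief of DAX-1 repression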
ssDAF-12 act = activators of S. stercoralis DAF-12 nuclear receptor. HEK293 ssDAF-12/GRIP1 lit1-tk-luc reporter, luminescence; % of 3 µM dafachronic acid response. activation, % at 6.8 µM. 370,000 compounds, 1% hits. AID 652126;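 active = activation above the mean over all tested compounds plus 3 SD, cut at about 0.9% in these data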;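 note: 0% = DMSO-only wells and 100% = 3 µM delta7-dafachronic acid wells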
hgDAF-12 ag = agonists of H. glycines DAF-12 nuclear receptor; HEK293 GAL4-hgDAF12 UAS-luciferase reporter, agonist luminescence; normalized to butyrate control; 370,000 compounds, 1.8% hits; activation, % at 6.8 µM; AID 687014;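 active = activation above a cutoff set at the mean of all screened compounds plus 3 SD, cut at about 10% in these data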;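 note: 0% = DMSO wells and 100% = sodium butyrate wells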
hcDAF-12 act = H. contortus DAF-12 activation, primary screen; HEK293 hcDAF-12 lit1-tk-luc reporter, luminescence; 0% DMSO, 100% Δ7-dafachronic acid; activation, % at 6.8 µM; 370,000 compounds, 1.4% hits; AID 652067;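 active = activation above the mean of all tested compounds plus 3 SD, cut at about 5.5% in these data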;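 note: 100% = response to 3 µM Δ7-dafachronic acid high control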
DAX1 inh-2 = inhibitors of human orphan nuclear receptor DAX1 (NR0B1) | P51843 | HEK293 Gal4-DAX1 luciferase reporter, luminescence | inhibition, % at 6.75 µM | 340,000 compounds, 0.99% hits;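 active = inhibition above the mean over all tested compounds plus 3 SD, cut at about 4.2% in these data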;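 note: 0% = DAX1-transfected cells with DMSO and 100% = empty-vector control cells with DMSO; inhibition shows as a rise in luminescence from relieved DAX1 repression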
Target sequence (P51843 207-470 limits assumed): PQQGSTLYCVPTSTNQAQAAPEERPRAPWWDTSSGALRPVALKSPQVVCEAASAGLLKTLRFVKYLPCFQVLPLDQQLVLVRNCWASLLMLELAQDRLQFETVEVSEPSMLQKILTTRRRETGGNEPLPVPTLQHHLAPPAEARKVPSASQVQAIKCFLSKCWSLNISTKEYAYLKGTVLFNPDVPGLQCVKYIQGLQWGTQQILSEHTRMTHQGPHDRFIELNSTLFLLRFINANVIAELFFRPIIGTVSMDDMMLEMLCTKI
* = called active by the depositor. Only some compounds are listed: those with a hit (about 4.1% of all), similar ones and a draw of the others.

Screening CC(=O)NCc1ccc(C(=O)CN2C(=O)NC3(CCCCC3C)C2=O)s1 (centres undefined) returned DAX1 inh-1 0, ssDAF-12 act -1, hgDAF-12 ag 12*, hcDAF-12 act 1 and DAX1 inh-2 0.
For Cc1cccc(OCCCN2CCC(C(O)(c3ccccc3)c3ccccc3)CC2)c1 the results were DAX1 inh-1 0, ssDAF-12 act -2, hgDAF-12 ag 2 and hcDAF-12 act -1.
`COc1ccc(CC(=O)c2ccc(O)cc2O)cc1` gave DAX1 inh-1 3, ssDAF-12 act 0, hgDAF-12 ag 7, hcDAF-12 act 1 and DAX1 inh-2 5.8*.
`Clc1ccc([C@H]2OC[C@@]3(CNCCN4CCOCC4)CS[C@H](c4ccc(Cl)cc4)N23)cc1` gave DAX1 inh-1 0, ssDAF-12 act -1, hgDAF-12 ag 0 and hcDAF-12 act 0.
Cc1ccc(S(=O)(=O)Cc2ccc(C(=O)N3CCN(c4ccccn4)CC3)o2)cc1 was read as DAX1 inh-1 0, ssDAF-12 act -2, hgDAF-12 ag 0, hcDAF-12 act -1 and DAX1 inh-2 4.7*.
For C[C@@H]1CN([C@H](C)CO)C(=O)CCCn2nncc2CO[C@@H]1CN(C)C(=O)Nc1ccnc(N2CCOCC2)c1 the results were DAX1 inh-1 0, ssDAF-12 act -1, hgDAF-12 ag -1, hcDAF-12 act 1 and DAX1 inh-2 1.
Screening NNC(=O)c1ccccc1OCCOc1ccccc1 returned DAX1 inh-1 0, ssDAF-12 act 2.7*, hgDAF-12 ag 0, hcDAF-12 act 3 and DAX1 inh-2 3.
Screening CCCCCCCCN1CCS(=O)(=O)N(Cc2ccc(Cl)cc2)C(C(=O)OC)C1 (centres undefined) returned DAX1 inh-1 1, ssDAF-12 act -1, hgDAF-12 ag -2 and hcDAF-12 act 0.
`Cc1ccc(C2(c3noc(CN(C)Cc4cccnc4)n3)CCCC2)cc1` gave DAX1 inh-1 0, ssDAF-12 act -1, hgDAF-12 ag 0, hcDAF-12 act -1 and DAX1 inh-2 4.5*.
`Cc1ccc(-n2ncc3c(SCC(N)=O)ncnc32)cc1C` gave DAX1 inh-1 2, ssDAF-12 act 0, hgDAF-12 ag 8, hcDAF-12 act 5 and DAX1 inh-2 4.3*.
CCCCCNC(=O)C(c1cc2ccccc2o1)n1c(=O)c(-c2ccccc2)nc2ccccc21 (centres undefined) was read as DAX1 inh-1 0, ssDAF-12 act 0, hgDAF-12 ag 1 and hcDAF-12 act 3.
For CC[C@]12c3[nH]c4ccc(Cl)cc4c3CCN1C(=O)[C@@H](CC(=O)NC/C=C(\C)CCC=C(C)C)C[C@@H]2C(=O)N1CCN(C(=O)c2ccco2)CC1 the results were DAX1 inh-1 -1, ssDAF-12 act 2.1*, hgDAF-12 ag 0, hcDAF-12 act -2 and DAX1 inh-2 -1.
Screening CCOc1ccc(N(CC(=O)Nc2ccc(F)c(F)c2)S(=O)(=O)c2c(C)noc2C)cc1 returned DAX1 inh-1 1, ssDAF-12 act -1, hgDAF-12 ag -1, hcDAF-12 act -1 and DAX1 inh-2 4.4*.
COc1ccc2c(-c3cc4ccc(OCc5ccc(F)cc5)cc4oc3=O)cc(=O)oc2c1 was read as DAX1 inh-1 0, ssDAF-12 act -2, hgDAF-12 ag 1, hcDAF-12 act 0 and DAX1 inh-2 -1.
Cc1ccc(NC(=O)Nc2ccc(F)cc2)nc1 was read as DAX1 inh-1 1, ssDAF-12 act 0, hgDAF-12 ag 6, hcDAF-12 act 0 and DAX1 inh-2 0.
For COC(=O)c1ccc(Cn2ccc3ccc(-c4ccc5ccn(C(=O)C6CCCCC6)c5c4)cc32)cc1 the results were DAX1 inh-1 0, ssDAF-12 act -1, hgDAF-12 ag 1 and hcDAF-12 act -3.
For COc1ccc2[nH]cc(C(=O)CN3CCCC(C)C3)c2c1 (centres undefined) the results were DAX1 inh-1 0, ssDAF-12 act -1, hgDAF-12 ag 3, hcDAF-12 act 0 and DAX1 inh-2 -1.
CCOC(=O)C1(C(=O)OCC)COC(=O)C1CN1Cc2cc3ccccc3nc2C1 (centres undefined) was read as DAX1 inh-1 -1, ssDAF-12 act 1.0*, hgDAF-12 ag 2, hcDAF-12 act 4 and DAX1 inh-2 -1.
For Cc1nnc(-c2ccccc2)o1 the results were DAX1 inh-1 0, ssDAF-12 act -1, hgDAF-12 ag 1, hcDAF-12 act 0 and DAX1 inh-2 1.
Cc1ccc(C(C)C)c(OCC(=O)NNC(=O)CC2OC(=O)c3ccccc32)c1 (centres undefined) was read as DAX1 inh-1 -1, ssDAF-12 act 0, hgDAF-12 ag 2, hcDAF-12 act -1 and DAX1 inh-2 4.2*.

Compound activity (PubChem)
